In all, about 53,000 sequences went through this assay and about 3,700 (7%) were called active.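 Rule for the calls: active = gene knockdowns whose robust z-score for IL-1 alpha signal is at least 2 or at most -2, so actives lie on both sides; inactive = the rest.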 The sample as a whole holds a higher share of actives than the screen did.

The assay in a line: Components of the Cytosolic LPS Sensing Pathway: Gene Identification via Genome-wide siRNA Screen.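 Note: robust z of the log signal after scaling to non-targeting control siRNA wells of the plate.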 The settings on record: RAW264.7 macrophages, IL-1a HTRF, actives lie on both sides, screened at 100 nM (by protocol), cells primed 5 h with Pam3CSK4 first. The essentials: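 Knockdown: 100 nM siRNA, 48h, RAW264.7. Stimulation: Pam3CSK4 5 h, then LipidA via TransIT-TKO 24 h. Output: supernatant IL-1a HTRF, negative-control-normalized, log robust z-score; viability by CellTiter-Glo.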
A general note: TR-FRET usually uses a lanthanide donor and a delayed reading to cut background.
Take GGCGGCACGUUCACCUAAATT against Rnps1: the z-score is 1.86 (inactive).

As to CCAAUAAAAGUUGAGAGCUTT against Krt18, the z-score was -0.272 (inactive).

With GCUGAUGGACAAAUUCCACTT against Rapgef1, the z-score was 0.505 (inactive).

Regarding CGCAGAUAAUAUCUUUGUCTT against Olfr461, the z-score is 0.389 (inactive).

For the sequence GGAAAAUACAGCGCGAAUUTT against Nexn, the z-score was 1.4 (inactive).

For the sequence GCCAUACCCUGAAUUACCATT against Ndnf, the z-score was -2.01 (active).

Turning to CCAUUGCAUAUUUAGUAGCTT against Sox11, the z-score is -0.765 (inactive).

Turning to CCGAAAUCCUACAUAUAUGTT against B430209F14Rik, the z-score is -0.306 (inactive).

For the sequence UUUACCUUGUCACCGUCUUTT against Olfr1029, the z-score was 1.03 (inactive).

For CCCACUAAGGAACAAAUUGTT against Tex24, the z-score was 0.297 (inactive).

With GGGUGUUGAAAGACUUUUATT against Tnks, the z-score was -0.122 (inactive).

On to GGAGUGUUGCCAGUUCCUATT against Tctn2, for which the z-score is -0.434 (inactive).

Take GGAAUUACGAAGCUGUGUGTT against Cdkl3: the z-score was -2.36 (active).

Take CCAUAUGUCCUGUUUAAGATT against Grik2: the z-score was 0.304 (inactive).

In the case of GGUGGUGUUAAAAUAUACUTT against Gnl3, the z-score is 3.07 (active).

Regarding GGGUUGCUACUCACAAUGUTT against Syngr2, the z-score is 0.244 (inactive).

As for GGACUCAUCUUUAUUAUUCTT against Olfr393, the z-score was -0.324 (inactive).

Regarding GGACGACGACUUUUUAAAATT against Pnmal1, the z-score is 2.18 (active).

As for GGAUUAAAGCAGAAUAUGATT against Paics, the z-score was -0.561 (inactive).

For GGGAUUAAUAUCAUACCGATT against Slc30a5, the z-score was -1.33 (inactive).

As to GGAGGUCAGACCAGUUUACTT against Htr3b, the z-score is 2.15 (active).

On to GCAACAACCACCAAAUCUATT against Prol1, for which the z-score was -1.53 (inactive).

For the sequence CCCUUAUUGCUAGACCUAGTT against Map3k11, the z-score is -1.13 (inactive).

Turning to CCAAUGGUCAGGAGUGUAGTT against Prpsap2, the z-score was -0.766 (inactive).

As to GGACUGACUGGAUUUUUCCTT against Adamts12, the z-score was -0.102 (inactive).

On to GGAAAAGGCAAUCGUUUCUTT against Mtg2, for which the z-score was 0.278 (inactive).

With GGAAGAUUUGGAAAAUGGATT against Dph3, the z-score was -2.19 (active).

On to GGACGUGGGCUCUCUAGAUTT against S100a13, for which the z-score was 1.81 (inactive).

With CCUGUAUGGAGUAAUGGAATT against Eif4ebp3, the z-score is 0.13 (inactive).

GGAUGAUGACGACAUUGAUTT against Eef1b2: the z-score is 0.292 (inactive).

With GGAGAAGGUAGUUCUGAAATT against Slc7a11, the z-score is -0.349 (inactive).

For the sequence GGGCAUUUGGCCUUUCUCATT against Cpsf4, the z-score is -0.905 (inactive).

On to GGUUUAAUGUUAUAUACGGTT against Olfr606, for which the z-score was 2.43 (active).

Regarding GGUUCUCAUACAUAAACAATT against Mri1, the z-score is -2.87 (active).

For GGCAGUCAUUACCUAUCAGTT against Atp7b, the z-score is -0.271 (inactive).

Regarding CCAUCAGGGUUACAAGUACTT against 6030458C11Rik, the z-score is -2.46 (active).

As to GGGUUAAUCCCUAUCUCUUTT against Tfe3, the z-score was 0.419 (inactive).

Take GGAAUGUCGAAGAAAAUGCTT against Adam15: the z-score was -0.197 (inactive).

Regarding GGGAUUACCAAAAAGGCAUTT against Senp7, the z-score was 0.128 (inactive).

In the case of CGAUGAUCGGCUCAACAAGTT against Rplp2, the z-score is -0.401 (inactive).

Turning to GGUCCAUACAAGUGUUUGATT against Camk2b, the z-score is -0.15 (inactive).

For the sequence GGCCAAGGAAAUAUCAAUGTT against Alg14, the z-score was 2.69 (active).

As to UUCCAUUCAUAUGUCUUGATT against Tas2r109, the z-score was 0.00348 (inactive).

Regarding “GCUCUUCCGCACUUUCAUUTT against H2al1m”, the z-score is 1.37 (inactive).

In the case of GGACCAUCAGAGGAGAACUTT against Cuedc2, the z-score was -2.09 (active).

For the sequence GCAGAGUCUGGAUCAACAUTT against Efcab14, the z-score was -0.583 (inactive).

As to GGCAUAUGUUGAAACUAUUTT against Sel1l3, the z-score was 1.29 (inactive).

Take GGACACAGAUUAAUCAAGATT against Iftap: the z-score was 0.144 (inactive).

GGACAUAUAGCUGAUUUCUTT against Ctdsp2: the z-score was 1.97 (inactive).

GCAGAUCUUGUGAUUAAUGTT against Ildr1: the z-score is 0.882 (inactive).

As to GGAGAGCUCCUAUAAUCCUTT against Plau, the z-score was 0.267 (inactive).

As to GGAAUGUUGGAAUCAAUUGTT against Gcm1, the z-score is 2.83 (active).

Turning to GCCAAUCUGGUGAUACUUCTT against Vmn1r71, the z-score is -1.64 (inactive).

With GGGAUAAAAACCAUGGUUUTT against Pramel27, the z-score was 0.113 (inactive).

For GCCAGGUUUUCUCCAUAGATT against Tmem44, the z-score is -0.841 (inactive).

As to CGUGAAGGAAACUUUUCAGTT against Prmt9, the z-score is -1.45 (inactive).

GGAAUAAUCAAGCUAGGGATT against Satb2: the z-score was -2.2 (active).

For GGGACUCAGUGUUUAUUGATT against Thsd4, the z-score is 0.216 (inactive).

Consider GGUCUUUUCUACAUGUGGATT against Olfr389, for which the z-score is 0.268 (inactive).

CGUAUACUGUGAUUGAUAUTT against Lcn5: the z-score is -0.647 (inactive).

GGUUGCUAUGAUUUUUGUUTT against Itsn1: the z-score is 0.52 (inactive).

Take GCCCUUACAUUUUAUACUATT against Zfp93: the z-score is 1.1 (inactive).

As for CCUUACAUGUUGACUACCCTT against Rnase13, the z-score is 0.403 (inactive).

Take GCCAGUUAUGAGCAACACCTT against Slc46a1: the z-score is -2.14 (active).

In the case of GCACAUUUGGACAACCAAUTT against AU018091, the z-score is -0.973 (inactive).

Turning to “GCAAGUAGUUAGCUCAGGGTT against Gabpb1”, the z-score is -0.752 (inactive).

As for GGGUGUGCUUCAUAUCAAATT against 2210407C18Rik, the z-score is 0.812 (inactive).

With GCUUUUAACAUCGAGUAAUTT against Top2b, the z-score was -0.627 (inactive).

Take CCAACACUGAGCUCAGAAGTT against Igfbp2: the z-score was -1.34 (inactive).

In the case of GGAAGUCAGACAGAUUUAATT against Prss33, the z-score is 2.69 (active).

As for AAGAGCCAUUAAUCGAGAATT against Cklf, the z-score was -0.0691 (inactive).

Turning to GGACAGGUGAAGAUAAGUATT against Mug2, the z-score is -0.704 (inactive).

For the sequence GCAAUUAUAACUUAGAAGGTT against Eml3, the z-score is 0.149 (inactive).

For GGUAGGAAGCUAGAGAAAUTT against Synj2, the z-score was 0.139 (inactive).

Consider GCUGGAGUGUCAGUCAUAUTT against Reg4, for which the z-score was 3.35 (active).

As to GGCUAGCUACACAGUCUCATT against Plscr2, the z-score is 0.376 (inactive).

For CCUGGUAAAAGACUGGGCUTT against Dnal1, the z-score is 1.76 (inactive).

For GGCUAAGCUGAAGAAGCACTT against Fam219b, the z-score was -0.326 (inactive).

CCAUGAGGAUGAUUACCUATT against Cnga2: the z-score is -0.947 (inactive).

For the sequence GGUGAUGAAAAGAAUUGCATT against Pitrm1, the z-score is 0.417 (inactive).

On to GCCUCUAUAUCUUUCACUGTT against Olfr1209, for which the z-score was -2.16 (active).

Consider GGCAGCUUUGGAACAACUATT against Zc3h14, for which the z-score is -0.477 (inactive).

GUAUGGAUGUGGAAGCCUCTT against Olfr1417: the z-score is -0.77 (inactive).

In the case of GCUGCAUUACAAGCCCAACTT against Zfp414, the z-score is -0.218 (inactive).

GCCUUUCUGAGGGAUUUUGTT against Eif1ad: the z-score was -1.81 (inactive).

Consider GGUUCAAGGUGAAGACUCCTT against Reg3b, for which the z-score is 0.793 (inactive).

On to GGCUGAAGACACUGAACACTT against Olfr643, for which the z-score was -2.51 (active).

For GCUGGAGUUUCAGUCAAGGTT against Ctso, the z-score is -0.355 (inactive).

Take CGUUUCUCAGCAAACUUACTT against Il17a: the z-score is 0.669 (inactive).

For the sequence GGUGGUGUCAACCUUAAAATT against Nrsn1, the z-score is 0.253 (inactive).

For the sequence GGCAACCAUUAAAUGUUUATT against Trim59, the z-score is -0.54 (inactive).

For the sequence GGACUGGAAGAAUUUUUUGTT against Mrpl47, the z-score is 0.293 (inactive).

Consider GGUCUCUGUUGCUUUGACUTT against Tgoln1, for which the z-score is 4.13 (active).

On to “GCUAGGAGCUAGGAAUCCGTT against Pdzd3”, for which the z-score is -0.682 (inactive).

As for GCACAGAGUCUAGUGUUUATT against Ube2j2, the z-score is 0.325 (inactive).

For CGGCACUGUCAUAAGUGUGTT against Utp4, the z-score was 2.39 (active).

Turning to CGUGUCAUACAGGUGUGGUTT against Lhx8, the z-score was 2.11 (active).

Regarding GGCUCCUAGUGAUUAAAAGTT against 4930578I06Rik, the z-score was 0.0788 (inactive).

GGGCAAGUUUUUUUUUCUUTT against Sf3a2: the z-score was 0.586 (inactive).

In the case of GGAAGCUGGCAAGUUUAUGTT against Cfap161, the z-score was -0.159 (inactive).

As to GCAACGAAGUGAAUUUGUUTT against Epha5, the z-score is -0.139 (inactive).

CCAAUGUUGGCAUUAUGUUTT against Fah: the z-score is -0.354 (inactive).

CCAGCCAGACUGAAAAAGCTT against Stmnd1: the z-score was -0.652 (inactive).

In the case of GUUAUAGCGGCGAAGGUGUTT against Maml3, the z-score was 1.02 (inactive).

As for GGCCAGAAAAUUAAGGAGCTT against Faap100, the z-score was 1.15 (inactive).

As for “GGUGCAGAAUCUCUCAUUGTT against Mrpl30”, the z-score was -2.14 (active).

GGGCCUGAUCUACCUGUUUTT against Slc6a18: the z-score was 0.255 (inactive).

GGCUGAGAAGCAGACUUCCTT against Dclk3: the z-score was 1.23 (inactive).

Values taken from PubChem BioAssay AID1508600 (Functional Genomics Laboratory (NCATS/FGL), 2020).
